SKKanGAS inh – inhibitors of SKKanGAS S. pyogenes growth in kanamycin (SK-promoter or general growth effect). BacTiter-Glo, 6 h. inhibition, % at 7.5 µM. hit rate 1.3% among 300,000. AID 1662;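 active = mean replicate score, as percent of positive control median, at least 50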;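 also: strain carries kanamycin resistance gene driven by streptokinase promoter and grows in 40 µg/ml kanamycin; loss of luminescence reflects streptokinase promoter inhibition or plain growth inhibition; 0% = median of DMSO wells and 100% = positive control at its reference dose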
Platelet DG rel – modulates dense granule release in human platelets; human platelet-rich plasma, SFLLRN dense granule ATP release, luminescence; hit rate 0.22% among 300,000; inhibition, %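 (compounds screened at 7.5 µM in platelet-rich plasma)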;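 active = mean replicate score, as percent of positive control, at or above 50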
WT yeast gro inh – growth inhibition of WT yeast, mitochondrial fusion screen; mitochondrial fusion phenotypic screen, WT strain; inhibition, % at 10 µM; hit rate 2.1% among 190,000; AID 1362; in the data active = inhibition above about 58%; tested in S. cerevisiae
Rtt109 Vps75 – blocks Candida albicans Rtt109/Vps75 acetyltransferase activity; hit rate 0.16% among 330,000; AID 540336; inhibition, % at 34.9 µM; purified Rtt109/Vps75, ThioGlo CoA-SH fluorescence, 4 h;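 active = inhibition of at least 50% in every replicate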
Target sequence (Q5AAJ8 whole entry, looked up): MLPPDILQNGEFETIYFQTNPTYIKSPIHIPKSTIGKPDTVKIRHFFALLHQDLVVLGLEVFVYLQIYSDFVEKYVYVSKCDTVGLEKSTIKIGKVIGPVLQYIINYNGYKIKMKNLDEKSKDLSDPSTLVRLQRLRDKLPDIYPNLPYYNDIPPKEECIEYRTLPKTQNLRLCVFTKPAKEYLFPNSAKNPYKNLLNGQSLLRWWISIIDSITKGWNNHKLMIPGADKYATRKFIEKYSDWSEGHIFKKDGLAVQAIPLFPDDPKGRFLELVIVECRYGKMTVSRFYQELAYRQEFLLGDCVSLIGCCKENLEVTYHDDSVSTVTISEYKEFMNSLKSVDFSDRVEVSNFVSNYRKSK
PHOSPHO1 block – inhibitors of human PHOSPHO1 phosphatase; recombinant PHOSPHO1, absorbance phosphatase assay; inhibition, % at 13.3 µM; hit rate 1.1% among 290,000; AID 1565; in the data active = inhibition above about 60%
Target sequence (Q8TCT1 whole entry, looked up): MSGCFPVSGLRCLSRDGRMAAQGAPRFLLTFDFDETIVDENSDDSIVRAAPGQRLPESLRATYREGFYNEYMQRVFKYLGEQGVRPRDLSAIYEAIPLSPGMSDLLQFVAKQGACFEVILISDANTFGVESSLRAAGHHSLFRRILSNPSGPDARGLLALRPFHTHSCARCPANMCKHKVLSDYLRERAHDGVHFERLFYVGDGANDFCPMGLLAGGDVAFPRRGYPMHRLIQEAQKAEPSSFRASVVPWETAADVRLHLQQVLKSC
TPT1 inh – inhibitors of Candida albicans tRNA 2'-phosphotransferase TPT1; recombinant caTPT1, FP RNA substrate dephosphorylation; inhibition, % at 5 µM; hit rate 0.81% among 300,000; AID 1962;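 active = inhibition above the mean of all tested compounds plus 3 SD, set per screening campaign, cut at about 24% in these data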;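 also: plate controls were DMSO alone for no effect and ferristatin control at 100 nM for full effect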
TPT1 inh confirm – confirmation of Candida albicans TPT1 inhibitors; shares compounds with TPT1 inh; inhibition, % at 5 µM; hit rate 74% among 2,400; recombinant caTPT1, fluorescence polarization, RNase T1 coupled;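 active = inhibition above the primary screen limit, the mean inhibition of all tested compounds plus 3 SD, cut at about 25% in these data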
RNase T1 counter – counter-screen for TPT1 inhibitors: inhibitors of Aspergillus oryzae RNase T1; shares compounds with TPT1 inh; RNase T1 cleavage, fluorescence polarization, 1536-well; inhibition, % at 5 µM; hit rate 83% among 2,400;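 active = inhibition above the solvent-only control well mean plus 3 SD, limit set per screening run, cut at about 23% in these data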;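 also: plate controls were DMSO wells with enzyme for no effect and wells without RNase T1 for full effect; inhibitors block cleavage so intact labeled substrate keeps polarization high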
Numbers without * were called inactive. A selection: hits, their analogues and other compounds. The true share with any hit is near 3.9%.

Screening O=C(Cn1c(NCCO)nc2ccccc21)Nc1ccc2c(c1)OCCCO2 returned Rtt109 Vps75 0.
For Cc1cc(/C=C2/C(=O)N(C)C(=S)N2C)ccc1N1CCCC1 the results were SKKanGAS inh -11, Platelet DG rel -2, WT yeast gro inh 22, Rtt109 Vps75 3, PHOSPHO1 block 18, TPT1 inh 159*, TPT1 inh confirm 155* and RNase T1 counter 142*.
Screening Cc1csc(NC(=O)C2CCN(S(=O)(=O)c3cccs3)CC2)n1 returned SKKanGAS inh -3, Platelet DG rel 6, WT yeast gro inh -2, Rtt109 Vps75 -14, PHOSPHO1 block 32 and TPT1 inh 14.
For N#Cc1nc(-c2ccccc2F)oc1N1CCN(C(=O)c2ccco2)CC1 the results were SKKanGAS inh 21, Platelet DG rel -8, Rtt109 Vps75 -3, PHOSPHO1 block 9 and TPT1 inh 2.
CN(C)c1ccc(N/C=C/C(=O)c2ccc(F)cc2)cc1 was read as SKKanGAS inh -4, Platelet DG rel 95*, WT yeast gro inh 12, Rtt109 Vps75 6, PHOSPHO1 block 27, TPT1 inh 36*, TPT1 inh confirm 49* and RNase T1 counter 59*.
For COc1cc(NC(=O)c2cccc([N+](=O)[O-])c2)ccc1NC(=O)c1ccco1 the results were SKKanGAS inh -4, Platelet DG rel 1, WT yeast gro inh -1, Rtt109 Vps75 5, PHOSPHO1 block -4 and TPT1 inh -3.
O=C(Nc1nc2c(s1)CN(Cc1ccccc1)CC2)c1cccc(S(=O)(=O)N2CCc3ccccc32)c1 was read as SKKanGAS inh 12, Platelet DG rel -3, WT yeast gro inh -23, Rtt109 Vps75 -23, PHOSPHO1 block 6, TPT1 inh 125*, TPT1 inh confirm 94* and RNase T1 counter 94*.
For O=C(NCCc1cccc(C(F)(F)F)c1)C1CCC(=O)N(C2CC2)C1 (centres undefined) the results were SKKanGAS inh 0, Platelet DG rel 1, Rtt109 Vps75 0, PHOSPHO1 block -10 and TPT1 inh -1.
For O=C1CC(=O)N(CCNc2ncc(C(F)(F)F)cc2Cl)C(=O)N1 the results were SKKanGAS inh -6, Platelet DG rel -1, WT yeast gro inh 15, Rtt109 Vps75 11, PHOSPHO1 block 14, TPT1 inh 38*, TPT1 inh confirm 23 and RNase T1 counter 39*.
N#CC1=C(N)Oc2cc(O)c(Cl)cc2C1c1ccccc1F (centres undefined) was read as SKKanGAS inh 18, Platelet DG rel 6, Rtt109 Vps75 1, PHOSPHO1 block 23, TPT1 inh 72*, TPT1 inh confirm 15 and RNase T1 counter 26*.
O=C(CSc1nc(-c2ccccc2)nc2ccccc12)Nc1cccc(C(=O)O)c1 was read as SKKanGAS inh 38, Platelet DG rel 6, WT yeast gro inh -16, Rtt109 Vps75 1, PHOSPHO1 block 32 and TPT1 inh -3.
Screening CCNC(=O)NC(=O)CSc1nnc(-c2c[nH]c3ccccc23)o1 returned SKKanGAS inh -4, Platelet DG rel 7, Rtt109 Vps75 51*, PHOSPHO1 block 19 and TPT1 inh -5.
Fc1cccc(NC(=S)NNc2ccccc2)c1 was read as SKKanGAS inh 0, Platelet DG rel -2, Rtt109 Vps75 -2, PHOSPHO1 block 14 and TPT1 inh -3.
For O=C(/C=C/c1ccc(F)cc1)NC(=S)Nc1ccccc1O the results were SKKanGAS inh -5, Platelet DG rel 1, Rtt109 Vps75 10 and PHOSPHO1 block 2.
`COc1ccc(/C=c2\s/c(=C/C(=O)c3ccc(C)cc3)[nH]c2=O)c(OC)c1` gave SKKanGAS inh 31, Platelet DG rel 10, WT yeast gro inh 8, Rtt109 Vps75 6, PHOSPHO1 block 3, TPT1 inh 67*, TPT1 inh confirm 28* and RNase T1 counter 37*.
`Oc1cccc(Nc2nc(O)c(/C=C3\C=Nc4ccccc43)s2)c1` gave Rtt109 Vps75 1, PHOSPHO1 block 12, TPT1 inh 77*, TPT1 inh confirm 130* and RNase T1 counter 130*.
Screening CC(C)(C)c1ccc(C(=O)NC(=S)Nc2sc3c(c2C#N)CCC3)cc1 returned SKKanGAS inh 5, Platelet DG rel -4, WT yeast gro inh -10, Rtt109 Vps75 -3, PHOSPHO1 block -29 and TPT1 inh 0.
Screening O=c1c2c3c(sc2ncn1Cc1ccc(F)cc1)CCC3 returned SKKanGAS inh 7, WT yeast gro inh -20, Rtt109 Vps75 4, PHOSPHO1 block 7, TPT1 inh 27*, TPT1 inh confirm 26* and RNase T1 counter 34*.
N=C(N)c1ccc(O)cc1 was read as SKKanGAS inh 9, Platelet DG rel -3, WT yeast gro inh 5, Rtt109 Vps75 20, PHOSPHO1 block 5 and TPT1 inh -3.
CCOC(=O)/C=C/[C@H]1CC(c2ccccc2)(c2ccccc2)CO1 was read as Rtt109 Vps75 -5.
Screening CN(C)c1ccc2nc3c(=O)[nH]c(=O)nc-3n(CC(O)C(O)C(O)CO)c2c1 (centres undefined) returned SKKanGAS inh 7, Platelet DG rel 6, Rtt109 Vps75 -1, PHOSPHO1 block 14 and TPT1 inh -78.
Screening O=C1CSc2ccc(S(=O)(=O)N3CCN(c4ccccc4)CC3)cc2N1 returned SKKanGAS inh -5, Platelet DG rel 12, Rtt109 Vps75 -3, PHOSPHO1 block 33 and TPT1 inh 2.
`CCN(CC)c1ccc(/C=C(/C#N)C(=O)NCc2ccccc2)o1` gave SKKanGAS inh -5, Platelet DG rel 2, WT yeast gro inh 6, Rtt109 Vps75 1, PHOSPHO1 block 2, TPT1 inh 189*, TPT1 inh confirm 197* and RNase T1 counter 180*.
For CC(C)c1ccc(C2CC(=O)N3CN(C)CSC3=C2C#N)cc1 (centres undefined) the results were SKKanGAS inh -3, Platelet DG rel 23, WT yeast gro inh 12, Rtt109 Vps75 9, PHOSPHO1 block 12 and TPT1 inh -3.
Screening C/C(CC(=O)NCc1ccco1)=N\NC(=O)Cc1ccc(-c2ccccc2)cc1 returned SKKanGAS inh -1, Platelet DG rel 16, WT yeast gro inh 7, Rtt109 Vps75 3, PHOSPHO1 block -26, TPT1 inh 38*, TPT1 inh confirm 0 and RNase T1 counter 4.
Cc1cc(/C=C2\SC(=S)NC2=O)cc(C)c1O was read as SKKanGAS inh 17, Platelet DG rel -7, Rtt109 Vps75 -8, PHOSPHO1 block 12, TPT1 inh 35*, TPT1 inh confirm 10 and RNase T1 counter 17.
`COc1ccccc1NS(=O)(=O)c1ccc(NC(=O)c2nc3nc(C)cc(C(F)F)n3n2)cc1` gave SKKanGAS inh 1, Platelet DG rel -6, WT yeast gro inh -8, Rtt109 Vps75 -1, PHOSPHO1 block 8 and TPT1 inh 2.
For Cc1c(NC(=O)c2ccc(NS(=O)(=O)c3ccccc3)cc2)c(=O)n(-c2ccccc2)n1C the results were SKKanGAS inh -3, Platelet DG rel 10, Rtt109 Vps75 -1 and TPT1 inh 2.

Bioassay records (PubChem)
